WT yeast gro inh = growth inhibition of WT strain, primary screen, mitochondrial fusion inhibitor project, WT and mutant strains, chemical genetic; mitochondrial fusion phenotypic screen; inhibition, % at 10 µM; 2.1% of 190,000 active; AID 1362, 2008; in the data active means inhibition above about 58%; tested in S. cerevisiae
Lmaj promast = Leishmania major promastigote growth inhibition, primary screen; Leishmania major promastigotes, resazurin fluorescence viability; inhibition, % at 10 µM; 9% of 200,000 active; in the data active means inhibition above about 50%;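 further: promastigotes grown with compound for 44 hours at 28 °C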
CHOP inh = inhibitors of CHOP promoter induction, primary screen, cell-based, unfolded protein response, luciferase reporter | 3.8% of 220,000 active | CHO-K1 CHOP-promoter luciferase, tunicamycin-induced, 15-18 h | AID 2732, 2010 | inhibition, % at 10 µM;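 active means compounds that reduced the stress-induced luciferase reporter signal by more than about 70% of percent inhibition, limit read from the data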;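 further: 0% = tunicamycin plus vehicle and 100% = wells without tunicamycin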
Arbovirus inh = antivirals against arbovirus infection, primary screen, cell-based, full library, 10K replicate subset. arbovirus infection cell-based antiviral screen. inhibition, % at 10 µM. 0.37% of 200,000 active; in the data active means inhibition above about 30%
An asterisk follows results filed as active; . = not tested or not shown; ! = not confirmed by another sample. The list is not random: actives were taken first. Their share in the collection is about 12%.

SMILES	WT yeast gro inh	Lmaj promast	CHOP inh	Arbovirus inh
CC1(C)CC(=O)C/C(=N/NC(=O)CCCOc2ccc(Cl)cc2Cl)C1	6	-4	3	-8
COC(=O)C1=C(NC(=O)c2ccccc2[N+](=O)[O-])CCS1	-47	5	12	-3
COc1ccc(OCC(=O)Nc2ccc(N3CCN(C(=O)c4ccco4)CC3)cc2)cc1	11	9	9	-25
COc1ccc(C2C(C#N)=C(N)N(c3cccnc3)C3=C2C(=O)CCC3)cc1Cn1cc([N+](=O)[O-])cn1 (stereo not drawn)	-18	89*	8	11
CN(C)c1ccc(N=Nc2nc3ccccc3n2C)cc1	.	.	70	.
CC(=O)N(c1cccc(Br)c1)c1nc(C)cc(C)c1C#N	.	.	4	.
CC(c1ccco1)N(C(=O)c1ccccc1NS(=O)(=O)c1cc([N+](=O)[O-])ccc1Cl)c1ccccn1 (stereo not drawn)	27	51*	67	13
CC(C)(C)c1ccc(C(=O)CC(Sc2ccc(Cl)cc2)C(=O)O)cc1 (stereo not drawn)	-9	78*	-26	-26
CCc1ccc(NS(=O)(=O)c2ccc(OC)c(C)c2)cc1	59*	0	85*	8
CCO[C@H]1OC(C(=O)NCc2ccccc2)=C[C@@H](C2CC2)[C@@H]1CCCO	-13	1	5	-3
O=C(NCc1ccccn1)NC12CC3CC(CC(C3)C1)C2	-5	1	11	14
O=C(NC(=S)N1CCN(c2ccc(Cl)cc2[N+](=O)[O-])CC1)c1ccco1	-5	-10	25	-8
CCOC(=O)c1oc2ccccc2c1NC(=O)c1ccc2c(c1)OCO2	16	-6	22	2
CCOc1ccccc1N(C(=O)c1snc(C(N)=O)c1N)C(C(=O)NC1CCCC1)c1ccco1 (stereo not drawn)	-6	76*	3	-6
O=C(Nc1cccnc1)C1CCC(CNS(=O)(=O)c2cccc3nsnc23)CC1 (stereo not drawn)	.	.	-5	.
COc1ccc(CCN2C(=O)CC(NNC(=O)c3ccccc3Br)C2=O)cc1OC (stereo not drawn)	14	56*	4	3
Cc1nn(Cc2c(Cl)cccc2Cl)c(C)c1NC(=O)CCCn1nc(C)c([N+](=O)[O-])c1C	-1	66*	11	9
Cc1ccc(S(=O)(=O)N2CCC(C(=O)NNC(=O)C3CC3)CC2)cc1Cl	-7	-5	27	7
N=C(N)SCc1nc2ccccc2c(=O)n1-c1ccccc1	8	6	-8	30*!
CSc1ccccc1NC(=O)Nc1cccc(Cl)c1	37	17	45	19
CC1=CCC(C(=O)O)C(C(=O)Nc2ccc(-c3nc4ccc(C)cc4s3)cc2)C1 (stereo not drawn)	.	.	-43	.
COc1cccc2c1OC[C@@H](CO)[C@H]2N(C)C(=O)Nc1ccccc1	-2	-8	-12	4
N#CC(Cc1ccc(O)c(O)c1)C(=O)N1CCc2ccccc21 (stereo not drawn)	.	.	-7	.
Cc1c(-c2ccnc3cc(C(=O)O)nn23)cnn1C	4	-7	4	2
COc1ccc(CCCC(=O)N/N=C/c2ccccc2OC)cc1	-10	14	-1	-1
SMILES	WT yeast gro inh	Lmaj promast	CHOP inh	Arbovirus inh
C=CCn1c(N)cc(=O)nc1SC(C)C(=O)Nc1cccc2ccccc12 (stereo not drawn)	-21	-1	11	4
Cc1ccc(C(=O)CC(=O)c2cccc(F)c2)c(O)c1	69*	97*	89*	-12
COc1ccc(OC)c(/C=N\NC(=O)CC(=O)NCCc2ccccc2)c1	11	-2	-1	31*
C=CCN1C(c2ccc(OCC)cc2)=CS/C1=C(\C#N)c1nnc2n1CCCCC2	10	6	11	-8
CCCCN(CC)Cc1c(O)ccc2c(-c3ccccc3)cc(=O)oc12	.	.	21	.
CC(C)OC(=O)C1CC(C)(O)C(=O)C(C(=O)OC(C)C)C1c1ccc([N+](=O)[O-])cc1 (stereo not drawn)	3	12	0	5
CN1CCN(Cc2cccc(Oc3ccc(Cl)cc3)c2)CC1	10	100*	10	-16
Cc1ccc(NC(=S)N2CCCC(c3nc4ccccc4[nH]3)C2)cc1 (stereo not drawn)	20	89*	2	6
COc1cccc(CNC(=O)CSc2ccc(-c3ccncc3)nn2)c1	9	89*	-1	14
CCCOn1c(OCC(C)C)nc2ccccc2c1=O	5	2	73*	6
COc1ccccc1-c1nnc(NC(=O)c2ccccc2F)o1	-8	-5	3	17
C#CCNC(=O)C1=C[C@@H](c2coc3ccccc3c2=O)C[C@@H](OCc2ccc(CO)cc2)O1	-19	-3	6	4
CCCN(CCC)C(=O)c1cc([N+](=O)[O-])cc2c1-c1ccc([N+](=O)[O-])cc1C2=C(C#N)C#N	.	.	-66	.
COC(=O)c1c(NC(=O)c2ccccc2)sc(Cc2ccccc2)c1C	68*	-3	30	-6
CN1CCC(=O)N(CCSc2ccc(Br)cc2)CC1	.	.	-43	.
CC(=O)c1ccc(NC(=S)N2CCN(CCN3C(=O)c4cccc5cccc(c45)C3=O)CC2)cc1	-5	13	-28	-10
CCCn1c(CN(Cc2ccccc2)Cc2ccccc2)nc2c1c(=O)n(C)c(=O)n2C	77*	8	92*	-22
CCOC(=O)c1oc2ccc(S(=O)(=O)n3nc(-c4cc(OC)c(OC)c(OC)c4)cc3N)cc2c1C	-3	64*	11	-4
Cc1cc(Cl)ccc1NC(=S)NCCN1CCOCC1	3	60*	7	4
O=C(C1=C[C@H](c2ccccc2)C[C@H](OCCCCO)O1)N1CCOCC1	-8	-8	15	1
O=[N+]([O-])c1ccccc1/C=C/CN1CCCCC1	-10	75*	32	6
CCOc1cc(NC(=S)Nc2ccccc2)c(OCC)cc1NC(=O)c1ccc(OC)cc1	-4	96*	42	6
COc1cccc(C(c2nnnn2CCc2ccccc2)N2CCN(c3ccccc3)CC2)c1OC (stereo not drawn)	47	55*	28	8
Cc1ccc(NC2=NCC(=O)N2C2CCCC2)c(C)c1	5	30	10	-4
CCOC(=O)Cc1ccc(NCc2ccc(Cl)cc2)cc1	8	100*	78*	12
Cc1ccc2c(c1)C(=O)CC1(CCCC1)O2	.	.	-16	.
COc1ccc(C(=O)N2CCC(N3CCN(c4ccccc4)CC3)CC2)cc1OC	-7	13	1	-3
CCCN(CCC)c1nc2ccccc2nc1C(C#N)C(=O)OC(C)COC (stereo not drawn)	68*	66*	87*	-28
CC(C)(Oc1ccc(Cl)cc1)C(=O)N1CCN(c2ccccn2)CC1	27	62*	-8	3
O=C(Nc1ccsn1)c1ccc(Cl)cc1Cl	.	.	-39	.

Source: PubChem BioAssay
